From PubChem BioAssay (Tox21)
Records with an inconclusive call do not appear. Active and inactive are the calls of the source. Unless noted, the call rests on the fitted dose curve; in most records, active means well fitted curve in the direction sought with a large enough effect in the repeat runs; inconclusive means weak or mixed curves; inactive means no such curve, though single readings can be large; an effect the other way counts as inactive or inconclusive.

Tests used:
[1] = qHTS assay to identify small molecule antagonists of the estrogen related receptor (ERR) signaling pathway from Tox21 library - cell viability counter screen (AID 1224834); further: nearly all actives have a fitted effect of over 30% in size; further: potency means the concentration at half of the fitted maximal effect
Outline: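 CellTiter-Fluor fluorescence, read after 30 min at 37 C, measures viability of ERR cells. Cells plated at 2,000/well and incubated 6 h before pin-tool compound addition, then exposed 17.5 hours at 37 C.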

[2] = qHTS assay to identify small molecule agonists of the constitutive androstane receptor (CAR) signaling pathway - cell viability counter screen (AID 1224836); further: series mostly up to about 92 µM; nearly all actives have a fitted effect of over 45% in size
Outline: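 HepG2 cells stably carrying hCAR and a CYP2B6-2.2kb reporter; 15-concentration compounds plus PK11195 (final 0.75 uM), 23 hr at 37 C/5% CO2. Viability read by CellTiter-Fluor fluorescence.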

[3] = qHTS assay to identify small molecule antagonists of the constitutive androstane receptor (CAR) signaling pathway - cell viability counter screen (AID 1224837); further: series mostly up to about 92 µM; nearly all actives have a fitted effect of over 45% in size
Outline: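 Cytotoxicity counter-screen: CellTiter-Fluor fluorescence after 23 h compound exposure (15-point qHTS) in double-stable HepG2-CYP2B6-hCAR cells, with 50 nM CITCO added.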

[4] = target: Nuclear receptor subfamily 1 group I member 3 (Homo sapiens) (UniProt Q14994); test: qHTS assay to identify small molecule antagonists of the constitutive androstane receptor (CAR) signaling pathway (AID 1224838);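 further: HepG2 cells stably expressing hCAR with CYP2B6 luciferase reporter stimulated by CITCO; nearly all actives have a fitted effect of over 40% in size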
Nuclear receptor subfamily 1 group I member 3 (Homo sapiens), sequence (Q14994 whole entry, looked up): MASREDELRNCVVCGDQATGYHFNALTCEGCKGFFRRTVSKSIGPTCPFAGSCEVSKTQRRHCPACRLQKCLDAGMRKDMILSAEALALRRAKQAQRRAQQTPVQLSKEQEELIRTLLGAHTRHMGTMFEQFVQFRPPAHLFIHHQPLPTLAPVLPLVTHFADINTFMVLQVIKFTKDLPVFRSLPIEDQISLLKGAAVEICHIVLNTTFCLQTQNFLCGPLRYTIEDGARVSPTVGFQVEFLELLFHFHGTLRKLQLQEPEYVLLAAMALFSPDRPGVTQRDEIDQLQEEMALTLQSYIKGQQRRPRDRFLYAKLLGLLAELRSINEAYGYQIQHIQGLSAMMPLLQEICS
Outline: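 Antagonism measured as luciferase signal (ONE-Glo, 30 min, room temperature) in CAR-stimulated cells: HepG2-CYP2B6-hCAR double-stable line exposed 24 hr at 37 C to compound in a 15-point series plus 50 nM CITCO.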

[5] = target: Nuclear receptor subfamily 1 group I member 3 (Homo sapiens) (UniProt Q14994); test: qHTS assay to identify small molecule agonists of the constitutive androstane receptor (CAR) signaling pathway (AID 1224839); further: nearly all actives have a fitted effect of over 15% in size; further: potency means the concentration at half of the fitted maximal effect;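 on activation: HepG2 cells stably carrying human CAR and a CYP2B6 luciferase reporter; series mostly up to about 92 µM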
Outline: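 HepG2 cells stably co-transfected with hCAR and a CYP2B6-2.2kb luciferase reporter; compounds at 15 concentrations with 0.75 uM PK11195 present. After 24 hr at 37 C, luciferase read by ONE-Glo luminescence.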

[6] = qHTS assay to identify small molecule antagonists of the estrogen related receptor signaling pathway with the pleiotropic PPARgamma coactivator (PGC) from Tox21 10K library - cell viability counter screen (AID 1224840; active means well fitted cell-killing curve with a large enough effect in the repeat runs, not every such curve was filed as active; further: nearly all actives have a fitted effect of over 40% in size)
Outline: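 Counter-screen for cytotoxicity: after 17.5 h compound exposure at 37 C, CellTiter-Fluor reagent added to PGC/ERR cells for 30 min and fluorescence read. Cells were seeded at 2,000 per well 6 h before dosing.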

[7] = qHTS assay to identify small molecule agonists of the hypoxia (HIF-1) signaling pathway - cell viability counter screen (AID 1224844; calls by dose curve; further: nearly all actives have a fitted effect of over 50% in size)
Outline: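 Cytotoxicity measured by CellTiter-Glo ATP luminescence in the wells also read for beta-lactamase signal. Cells were HRE-bla ME-180 (2,000/well, 0.5% dialyzed FBS), exposed to compounds for 17 h at 37C.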

[8] = qHTS assay to identify small molecule agonists of H2AX (AID 1224845; active means well fitted activation curve with a large enough effect in the signal ratio in the repeat runs, not every such curve was filed as active; the % refers to the signal ratio; further: potency means the concentration at half of the fitted maximal effect)
Outline: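 Wild-type CHO-K1 cells, plated overnight, exposed 3hr at 37C to 15 concentrations (0.76% DMSO final). Lysed, then HTRF anti-pH2AX (S139) cryptate and anti-H2AX-d2 antibodies, 24 hr room temperature; 665/620 nm emission read.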

[9] = qHTS assay to identify small molecule agonists of H2AX - cell viability counter screen (AID 1224847; calls by dose curve; further: top concentration of the series differs between compounds; nearly all actives have a fitted effect of over 30% in size)
Outline: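 CHO-K1 cells plated overnight at 37C, then exposed 3 h at 37C to compounds at 15 concentrations (0.76% DMSO final). Viability by CellTiter-Glo luminescence after 30 min at room temperature.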

[10] = qHTS RealTime-Glo MT Cell Viability Assay in HEK293 cells - 32 hour (AID 1224868); further: nearly all actives have a fitted effect of over 50% in size; further: potency means the concentration at half of the fitted maximal effect; on activity change, negative = cytotoxic: top concentration of the series differs between compounds
Outline: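 Quantitative high-throughput screen of the Tox21 10K library in HEK293: cells and RealTime-Glo reagents plated together, compound added at 5 h, luminescence monitored through 40 h at 37 C.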

[11] = A CellTox Green Cytotoxicity Assay to monitor cytotoxicity in HEK293 cells - 0 hour (AID 1224869); further: nearly all actives have a fitted effect of over 50% in size
Outline: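 Fluorescence from a DNA-binding dye excluded by viable cells was measured repeatedly in the same HEK293 wells (600 cells/well) during continuous compound exposure at 37 C. Each assay gives one read point: 0, 8, 16, 24, 32 or 40 h.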

[12] = qHTS RealTime-Glo MT Cell Viability Assay in HepG2 cells - 40 hour (AID 1224870); further: nearly all actives have a fitted effect of over 50% in size
Outline: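 HepG2 cells (600/well) mixed with RealTime-Glo MT reagent, settled 5 h at 37 C/5% CO2 before compound addition. Nonlytic NanoLuc luminescence from viable-cell prosubstrate reduction read repeatedly during 40 h treatment at 37 C.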

[13] = qHTS assay to identify small molecule agonists of the hypoxia (HIF-1) signaling pathway (AID 1224846; active means well fitted activation curve with a large enough effect in the signal ratio in the repeat runs, not every such curve was filed as active; the % refers to the signal ratio)
Outline: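 Compounds added to ME-180 cells carrying hypoxia-response-element beta-lactamase reporter (0.5% dialyzed FBS, 5 h preplating), 17 h at 37C; agonist activity detected by CCF4-AM B/G FRET read-out.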

[14] = qHTS RealTime-Glo MT Cell Viability Assay in HepG2 cells - 24 hour (AID 1224867); further: nearly all actives have a fitted effect of over 50% in size
Outline: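 Compound treatment began 5 h after plating HepG2 cells (600/well) with NanoLuc luciferase and prosubstrate. Plates stayed at 37 C for 40 h; luminescence was captured at six time points, 0 h through 40 h.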

[15] = target: Thyrotropin receptor (Homo sapiens) (UniProt P16473); test: qHTS assay to identify small molecule agonists of the thyroid stimulating hormone receptor (TSHR) signaling pathway (AID 1224843; calls by dose curve; further: nearly all actives have a fitted effect of over 45% in size)
Thyrotropin receptor (Homo sapiens), sequence (P16473 whole entry, looked up): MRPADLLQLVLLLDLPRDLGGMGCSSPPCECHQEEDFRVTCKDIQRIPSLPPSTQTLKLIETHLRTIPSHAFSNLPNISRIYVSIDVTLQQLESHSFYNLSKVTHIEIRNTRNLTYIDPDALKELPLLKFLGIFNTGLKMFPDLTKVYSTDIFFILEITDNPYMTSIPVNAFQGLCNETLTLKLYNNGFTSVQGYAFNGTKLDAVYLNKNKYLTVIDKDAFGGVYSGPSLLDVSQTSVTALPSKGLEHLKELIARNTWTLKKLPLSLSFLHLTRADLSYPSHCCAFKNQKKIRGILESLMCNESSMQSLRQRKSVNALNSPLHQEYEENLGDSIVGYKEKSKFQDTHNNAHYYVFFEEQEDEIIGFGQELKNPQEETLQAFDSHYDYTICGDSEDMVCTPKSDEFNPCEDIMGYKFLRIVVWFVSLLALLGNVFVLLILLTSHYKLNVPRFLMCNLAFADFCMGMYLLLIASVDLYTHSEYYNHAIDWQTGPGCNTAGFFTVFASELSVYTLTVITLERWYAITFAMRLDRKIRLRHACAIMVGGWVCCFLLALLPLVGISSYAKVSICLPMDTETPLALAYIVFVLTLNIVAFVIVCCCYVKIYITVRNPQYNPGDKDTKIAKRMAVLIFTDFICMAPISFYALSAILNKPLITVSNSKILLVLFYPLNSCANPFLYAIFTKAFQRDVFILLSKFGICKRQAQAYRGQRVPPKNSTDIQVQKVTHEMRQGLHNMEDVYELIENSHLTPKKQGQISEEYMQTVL
Outline: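 Agonist-mode screen: TSHR HEK293 cells received test chemicals for half an hour at room temperature, then HTRF cAMP detection reagents for one hour prior to fluorescence measurement. Each chemical ran as a 15-concentration series, triplicated.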

[16] = target: Luciferin 4-monooxygenase (Photinus pyralis) (UniProt P08659); test: qHTS assay to identify small molecule inhibitors of firefly luciferase (AID 1224835); further: nearly all actives have a fitted effect of over 25% in size; further: potency means the concentration at half of the fitted maximal effect; on activity change, negative = inhibition: series mostly up to about 120 µM
Luciferin 4-monooxygenase (Photinus pyralis), sequence (P08659 whole entry, looked up): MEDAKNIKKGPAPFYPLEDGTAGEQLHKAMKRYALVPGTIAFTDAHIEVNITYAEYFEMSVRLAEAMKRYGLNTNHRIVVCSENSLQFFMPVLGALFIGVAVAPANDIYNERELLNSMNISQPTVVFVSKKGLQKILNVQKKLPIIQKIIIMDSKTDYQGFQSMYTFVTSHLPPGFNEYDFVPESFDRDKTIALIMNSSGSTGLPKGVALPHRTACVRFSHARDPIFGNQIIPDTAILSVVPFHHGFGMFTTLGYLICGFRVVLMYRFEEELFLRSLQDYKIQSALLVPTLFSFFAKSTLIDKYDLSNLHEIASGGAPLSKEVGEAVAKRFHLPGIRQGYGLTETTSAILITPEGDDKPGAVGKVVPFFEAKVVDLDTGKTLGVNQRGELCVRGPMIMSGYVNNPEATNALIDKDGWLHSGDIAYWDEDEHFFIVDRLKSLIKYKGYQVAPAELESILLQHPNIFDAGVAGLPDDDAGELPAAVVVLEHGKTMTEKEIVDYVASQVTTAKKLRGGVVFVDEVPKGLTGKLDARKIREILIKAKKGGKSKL
Outline: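 Biochemical qHTS: compounds run as interplate titrations against purified firefly enzyme, with D-luciferin and ATP each at its KM concentration. Light output recorded by CCD imaging.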

[17] = qHTS assay to identify small molecule antagonists of the estrogen related receptor signaling pathway with the pleiotropic PPARgamma coactivator (PGC) from Tox21 10K library (AID 1224841; call rule not given here; further: potency means the concentration at half of the fitted maximal effect; on activity, negative = inhibition: series mostly up to about 92 µM)
Outline: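 Luminescence (One-Glo, 30 min at room temperature) after 18 h compound treatment at 37 C of PGC/ERR reporter cells plated at 2,000 cells/well and settled 6 h beforehand.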

[18] = qHTS assay to identify small molecule agonists of the estrogen related receptor signaling pathway with the pleiotropic PPARgamma coactivator (PGC) from Tox21 10K library (AID 1224842); further: nearly all actives have a fitted effect of over 15% in size
Outline: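 PGC/ERR reporter cell line, 2,000 cells per well, incubated 6 h at 37 C before 23 nL compound in DMSO was added. After 18 h at 37 C, One-Glo luminescence read following 30 min at room temperature.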

[19] = qHTS assay to identify small molecule antagonists of the estrogen related receptor (ERR) signaling pathway from Tox21 library (AID 1224848); further: nearly all actives have a fitted effect of over 50% in size; further: potency means the concentration at half of the fitted maximal effect
Outline: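 Quantitative high-throughput format: ERR reporter cells (2,000/well) pre-incubated 6 h, treated 18 h at 37 C with compounds in DMSO alongside positive and negative controls, then read by ONE-Glo luminescence.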

[20] = qHTS assay to identify small molecule agonists of the estrogen related receptor (ERR) signaling pathway from Tox21 library (AID 1224849; calls by dose curve; further: nearly all actives have a fitted effect of over 15% in size)
Outline: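 Luminescent agonist read-out (One-Glo, 30-minute room-temperature incubation) following 18-hour compound treatment at 37 C of the ERR cell line, which had been plated 6 hours before dosing.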
On the % scale 0 is the no-effect control and ±100 the full control effect.

CC(=O)c1ccc2ccccc2c1
inactive: Potency [1] | outcome [2] | outcome [3] | Potency [4] | Potency [5] | outcome [6] | Potency [7] | Potency [8] | outcome [9] | Potency [10] | outcome [11] | Potency [12]

C=C(C)C(=O)OCC1CCCO1 (configuration not stated)
inactive: Potency [1] | outcome [2] | outcome [3] | Potency [4] | Potency [5] | outcome [6] | Potency [7] | Potency [8] | outcome [13] | outcome [9] | outcome [14] | Potency [10] | outcome [11] | Potency [12]

CC1CCC(CO)CC1 (configuration not stated)
inactive: Potency [1] | outcome [2] | outcome [3] | Potency [4] | Potency [5] | outcome [6] | Potency [15] | Potency [7] | Potency [8] | outcome [13] | outcome [9] | outcome [14] | Potency [10] | outcome [11] | Potency [12]

CCN(Cc1ccccc1)c1ccccc1
active: Potency [1] 24 µM | Potency [17] 42.7 µM | Potency [19] 30.3 µM | Potency [10] 19.3 µM
inactive: Potency [16] | Potency [18] | Potency [15] | outcome [9] | outcome [20] | outcome [14] | outcome [11] | Potency [12]

COC(=O)Nc1ccc(Cl)c(Cl)c1
active: Potency [5] 60.8 µM
inactive: Potency [1] | outcome [2] | outcome [3] | Potency [4] | outcome [6] | Potency [15] | Potency [7] | Potency [8] | outcome [13] | outcome [9] | outcome [14] | outcome [11] | Potency [12]

N[C@@H](CCC(=O)O)C(=O)O
inactive: Potency [1] | outcome [2] | outcome [3] | Potency [4] | Potency [5] | outcome [6] | Potency [15] | Potency [7] | Potency [8] | outcome [13] | outcome [9] | outcome [14] | Potency [10] | outcome [11] | Potency [12]

CCCCc1nc(Cl)c(CO)n1Cc1ccc(-c2ccccc2-c2nn[nH]n2)cc1
inactive: Potency [1] | outcome [2] | outcome [3] | Potency [4] | Potency [5] | outcome [6] | Potency [7] | Potency [8] | outcome [9] | outcome [14] | Potency [10] | outcome [11] | Potency [12]

NC(N)=NCCN1CCCCCCC1
inactive: viability change, negative = cytotoxic [1] 1.48% [at 0.349 µM] | activity change, negative = inhibition [16] -0.118% [at 0.435 µM] | activation [15] -0.603% [at 0.349 µM] | activity change, negative = cytotoxicity [7] -1.67% [at 0.29 µM] | activation (H2AX phosphorylation) [8] 0.429% [at 0.582 µM] | activity change, negative = cytotoxicity [9] 0.639% [at 0.582 µM] | activity, negative = inhibition [19] 12.8% [at 0.349 µM] | activity change, positive = activation [20] 7.2% [at 0.349 µM] | activity change, negative = cytotoxicity [14] 0.287% [at 0.29 µM] | activity change, negative = cytotoxic [10] -3.18% [at 0.29 µM] | cytotoxicity [11] 4.87% [at 0.29 µM] | activity change, negative = cytotoxic [12] 0.511% [at 0.29 µM]

CCCCOC(=O)CCC(C)=O
inactive: Potency [1] | outcome [2] | outcome [3] | Potency [4] | Potency [5] | outcome [6] | Potency [15] | Potency [7] | Potency [8] | outcome [13] | outcome [14] | Potency [10] | Potency [12]

COc1c(N2CCNC(C)C2)c(F)cc2c(=O)c(C(=O)O)cn(C3CC3)c12 (configuration not stated)
inactive: Potency [1] | outcome [2] | outcome [3] | Potency [4] | Potency [5] | outcome [6] | Potency [7] | Potency [8] | outcome [9] | outcome [14] | Potency [10] | outcome [11] | Potency [12]

CC(N)C12CC3CC(CC(C3)C1)C2 (configuration not stated)
inactive: Potency [1] | Potency [16] | outcome [3] | outcome [6] | Potency [15] | Potency [7] | Potency [8] | outcome [9] | outcome [14] | Potency [10] | outcome [11] | Potency [12]

NC(=O)Cc1cccc2ccccc12
inactive: Potency [1] | outcome [2] | outcome [3] | Potency [4] | Potency [5] | outcome [6] | Potency [15] | Potency [7] | Potency [8] | outcome [13] | outcome [9] | outcome [14] | Potency [10] | outcome [11] | Potency [12]

CN(C)CCCCCCN(C)C
inactive: Potency [1] | outcome [2] | outcome [3] | Potency [4] | Potency [5] | outcome [6] | Potency [17] | Potency [18] | Potency [15] | Potency [7] | outcome [9] | Potency [19] | outcome [20] | outcome [14] | Potency [10] | outcome [11] | Potency [12]

CCCCCCCCCCCCCCC(=O)O
inactive: Potency [1] | outcome [2] | outcome [3] | Potency [4] | Potency [5] | outcome [6] | Potency [15] | Potency [7] | Potency [8] | outcome [13] | outcome [9] | Potency [10] | outcome [11] | Potency [12]

c1ccc(CCc2ccccc2)cc1
inactive: Potency [1] | outcome [2] | outcome [3] | Potency [4] | Potency [5] | outcome [6] | Potency [17] | Potency [18] | Potency [7] | Potency [8] | outcome [9] | Potency [19] | outcome [20] | Potency [10] | outcome [11] | Potency [12]

CC1=NS(=O)(=O)c2cc(Cl)ccc2N1
inactive: Potency [1] | outcome [2] | outcome [3] | Potency [4] | Potency [5] | outcome [6] | Potency [15] | Potency [7] | Potency [8] | outcome [9] | Potency [10] | outcome [11] | Potency [12]

Cc1nc2ccc(CN(C)c3ccc(C(=O)N[C@@H](CCC(=O)O)C(=O)O)s3)cc2c(=O)[nH]1
inactive: Potency [1] | outcome [2] | outcome [3] | Potency [4] | Potency [5] | Potency [15] | Potency [7] | outcome [13] | outcome [9] | Potency [10] | outcome [11] | Potency [12]
active: Potency [8] 0.619 µM

O=C1c2ccccc2C(=O)c2cc(O)ccc21
inactive: outcome [2] | outcome [3] | Potency [4] | outcome [6] | Potency [15] | Potency [7] | outcome [13] | outcome [9] | outcome [14] | outcome [11] | Potency [12]
active: Potency [16] 28.3 µM | Potency [5] 54.5 µM

CCC1C(=O)OCC1Cc1cncn1C (configuration not stated)
inactive: Potency [16] | outcome [2] | outcome [3] | Potency [15] | Potency [7] | Potency [8] | outcome [9] | outcome [14] | Potency [10] | outcome [11] | Potency [12]
